# Laboratory results: PubChem BioAssay (NCATS)
# The source made the active and inactive calls. Calls come from the whole dose curve.
# Experiment: qHTS drug screen for cell cycle checkpoint inhibitors in PARPi-resistant BRCA-mutant ovarian cancer cell lines. (AID 1963452)
# Conditions: PEO1/OlaR viability, CellTiter-Glo luminescence, 96 h, stronger effect = lower value
# Excerpt: Women's Malignancies Branch, Center for Cancer Research (CCR),
# National Cancer Institute (NCI), National Institutes of Health (NIH), Bethesda, MD
# Poly (ADP-ribose) polymerase inhibitors (PARPis) have changed the treatment paradigm in breast cancer gene (BRCA) - mutant high-grade serous ovarian carcinoma (HGSC). However, most patients eventually develop resistance to PARPis, highlighting an unmet need for improved therapeutic strategies. Using high-throughput drug screens, we identified ataxia telangiectasia and rad3-related protein/checkpoint kinase 1 (CHK1) pathway inhibitors as cytotoxic and further validated the activity of the CHK1 inhibitor (CHK1i) prexasertib in PARPi-sensitive and -resistant BRCA-mutant HGSC cells and xenograft mouse models. CHK1i monotherapy induced DNA damage, apoptosis, and tumor size reduction. We then conducted a phase 2 study (NCT02203513) of prexasertib in patients with BRCA-mutant HGSC. The treatment was well tolerated but yielded an objective response rate of 6% (1 of 17; one partial response) in patients with previous PARPi treatment. […] BRCA reversion mutation in previously PARPi-treated BRCA-mutant patients was not associated with resistance to CHK1i.
# Among others, 1082 oncology drugs, both approved and investigational, were prioritized based on their status in clinical trial development. […] Drugs with average Z-AUC values less than -1.0 in all three cell lines were classified as "hits" resulting in 151 oncology drug hits. The screen also confirmed cross-resistance between olaparib and other PARPis (rucaparib, niraparib, and talazoparib) in PARPi-resistant PEO1/OlaR and PEO4.
# [1] G. L. Lin, K. M. Wilson, M. Ceribelli, B. Z. Stanton, P. J. Woo, S. Kreimer, E. Y. Qin, X. Zhang, J. Lennon, S. Nagaraja, P. J. Morris, M. Quezada, S. M. Gillespie, D. Y. Duveau, A. M. Michalowski, P. Shinn, R. Guha, M. Ferrer, C. Klumpp-Thomas, S. Michael, C. McKnight, P. Minhas, Z. Itkin, E. H. Raabe, L. Chen, R. Ghanem, A. C. Geraghty, L. Ni, K. I. Andreasson, N. A. Vitanza, K. E.Warren, C. J. Thomas, M. Monje, Therapeutic strategies for diffuse midline glioma from high-throughput combination drug screening. Sci. Transl. Med. 11, (2019).
# [2] T. M. Yamamoto, A. McMellen, Z. L. Watson, J. Aguilera, R. Ferguson, E. Nurmemmedov, T. Thakar, G. L. Moldovan, H. Kim, D. M. Cittelly, A. M. Joglar, E. P. Brennecke, H. Wilson, K. Behbakht, M. J. Sikora, B. G. Bitler, Activation of Wnt signaling promotes olaparib resistant ovarian cancer. Mol. Carcinog. 58, 1770 - 1782 (2019).
# PROTOCOL TABLE (as described by Inglese J, Shamu CE and Guy RK. 2007)
# SEQUENCE No. (e.g., 1, 2, 3, etc.); […] (e.g., Cells, Incubation, Reagent, etc.); VALUE; DESCRIPTION.
# 1; Compounds; 20nL; 1536-well white tissue culture-treated plates.
# 2; Cells; 5 uL; PEO1, PEO4, and PEO1/OlaR cells at 600 cells per well.
# 3; Incubation; 96 hr; 37C, 95% humidity, 5% CO2.
# 4; Reagent; 3 uL; CellTiter-Glo (Promega).
# 5; Incubation; 15 min; room temperature.
# 6; Detection; Luminescence, PHERAstar (BMG Labtech) plate reader.
# NOTES (numbers refer to Sequence numbers above)
# 1. MIPE 5.0 compounds were acoustically dispensed by Echo Acoustic Liquid Handler (Beckman Coulter Life Sciences). Each compound was plated at an 11-point concentration range with 1:3 dilution. Bortezomib, a proteasome inhibitor (final concentration, 20 uM), was used as a positive.
# 2. PEO1, PEO4, and PEO1/OlaR were trypsinized and dispensed in 5 uLof growth medium using a Multidrop Combi dispenser at a density of 600 cells per well to allow compounds to be present during the exponential growth phase.
# 3. Plates were incubated for 96 hours at standard incubator conditions and covered by a stainless steel gasketed lid to prevent evaporation.
# 4. Three microliters of CellTiter-Glo (Promega) were added to each well.
# 5. Plates were incubated at room temperature for 15 min with a stainless-steel lid in place.
# 6. Luminescence readings were taken using PHERAstar (BMG Labtech). […]
# [1] = measured here: PEO1 parental Z-AUC
Structure (SMILES),Z-AUC,Z-AUC [1],Z-AUC (measured here: PEO4 Z-AUC)
CCNC(=O)[C@H]1O[C@@H](n2cnc3c(N)nc(NCCc4ccc(CCC(=O)O)cc4)nc32)[C@H](O)[C@@H]1O,1.44 (inactive),0.917,1.15
Oc1cc(O)cc(/C=C/c2ccc(O)c(O)c2)c1,1.52 (inactive),0.906,0.317
O=C(O)[C@H](CC(=O)N1C[C@H]2CCCC[C@H]2C1)Cc1ccccc1,-0.763 (inactive),-0.735,-0.83
CN[C@H](CC(C)C)C(=O)N[C@H]1C(=O)N[C@@H](CC(N)=O)C(=O)N[C@H]2C(=O)N[C@H]3C(=O)N[C@H](C(=O)N[C@H](C(=O)O)c4cc(O)cc(O)c4-c4cc3ccc4O)[C@H](O)c3ccc(c(Cl)c3)Oc3cc2cc(c3O[C@@H]2O[C@H](CO)[C@@H](O)[C@H](O)[C@H]2O[C@H]2C[C@](C)(N)[C@H](O)[C@H](C)O2)Oc2ccc(cc2Cl)[C@H]1O,-0.534 (inactive),-0.325,-1.21
O=C1NC(=O)/C(=C/c2ccc3nccnc3c2)S1,1.93 (inactive),0.559,0.611
O=C(/C=C/c1ccc(O)cc1)c1ccc(O)cc1O,0.396 (inactive),0.804,0.213
O=S(=O)(c1cccc2c(I)cccc12)N1CCCNCC1,-0.863 (inactive),-0.557,-0.682
N=c1ccn2c(n1)O[C@H]1[C@H](O)[C@@H](CO)O[C@H]12,-1.72 (inactive),-1.24,0.152
CCOC(=O)N1CCN(/[N+]([O-])=N/Oc2ccc([N+](=O)[O-])cc2[N+](=O)[O-])CC1,1.46 (inactive),1.72,1.39
N.N.O=C(O)C1(C(=O)O)CCC1.[Pt],1.36 (inactive),0.632,0.869
COc1ccc(/C=C/C(=O)Nc2ccccc2C(=O)O)cc1OC,1.02 (inactive),1.51,0.971
CC[C@H]1OC(=O)[C@H](C)[C@@H](O[C@H]2C[C@@](C)(OC)[C@@H](O)[C@H](C)O2)[C@H](C)[C@@H](O[C@@H]2O[C@H](C)C[C@H](N(C)C)[C@H]2O)[C@](C)(O)C[C@@H](C)C(=O)[C@H](C)[C@@H](O)[C@]1(C)O,1.12 (inactive),0.909,1.27
CCN1/C(=C/C(C)=O)Sc2ccc(OC)cc21,0.945 (inactive),0.672,0.802
COc1cc(/C=C/C(=O)CC(=O)/C=C/c2ccc(O)c(OC)c2)ccc1O,-0.374 (inactive),-0.396,-0.434
